Assay results: PubChem BioAssay (NCI)
The panel holds about 83,000 compounds, 20% with a hit somewhere; the sample as a whole holds those more often.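 Values shown are percent growth following 48 h exposure of cells in 96-well plates to a single concentration of compound; below 10 was considered active.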 A number with no mark means an inactive call. Active and inactive are the calls of the source.

Each compound was assayed on IGROV1 ovarian (assay: NCI-60 one-dose screen, 48 h (100 = growth as untreated, 0 = no growth, -100 = all killed)). Details: 10 µM unless noted.
Experimental: Growth inhibition of the IGROV1 human tumor cell line is measured as a screen for anti-cancer activity. Cells are grown in 96 well plates and exposed to the test compound for 48 hours. Compounds are tested at a single concentration, which is 10^-5 M for most compounds. The reported endpoint is percent growth (GI% or GIPRCNT), where numbers from 0 - 100% represent growth inhibition, and numbers from -100% - 0 represent cell death. For example, a value of 40 represents 60% growth inhibition. A value of 0 means no net growth occurred over the course of the experiment. A value of -40 indicates 40% of cells at the beginning of the experiment died by the end of the experiment. A value of -100 means all cells are dead at the end of the experiment.
NCI-60 Human Tumor Cell Lines Screen was performed using the standard one-dose NCI protocol, which is described in more detail at https://dtp.cancer.gov/discovery_development/nci-60/default.htm.
Compounds with GIPRCNT values below 10 were considered active. Activity score was based on GIPRCNT using the following formula: […]
Score is 0 for GIPRCNT values of 100 or above, 50 for GIPRCNT values of 0, and 100 for GIPRCNT values of -100.

Structure (SMILES) | growth
COc1ncc(-c2ccc3nccc(C#CCN4CCN(S(C)(=O)=O)CC4)c3c2)cc1NS(=O)(=O)c1ccc(F)cc1F | -35.9% (active)
COc1cc2c(C#N)n3c(c2cc1OC)C(=O)C(c1ccccc1)Oc1ccccc1-3 (stereo not given) | 58.3%
O=C(/C=C/c1cc2ccccc2[nH]c1=O)c1ccc(Cl)cc1 | 26.4%
c1ccc(-n2nnnc2-c2cccc3ccccc23)cc1 | 31.4%
CCCc1nn(C)c2c(=O)[nH]c(-c3cc(S(=O)(=O)N4CCN(C)CC4)ccc3OCC)nc12 | 112%
O=C1Nc2ccc(F)cc2/C1=C/c1nc(-c2ccc(F)cc2)n2ccccc12 | 97.8%
CCCCSc1cc(C)nc(N)n1 | 100%
Cc1cc(C(C)(C)c2cc(C)c(O)c(CN(C)C)c2)cc(CN(C)C)c1O | 78.9%
C/C(=N/N=C(N)N)c1ccc(Cl)cc1 | 14.6%
CCC(C)CC(C)C(=O)c1c(O)ccn(O)c1=O (stereo not given) | 24.2%
CCOC(Cc1c(N)[nH]c(=S)[nH]c1=O)OCC | 104%
O=C1/C(=N/O)CCc2ccccc21 | 69.5%
CN(C)c1nc(-c2ccco2)n2nc(-c3ccco3)cc2n1 | 72.4%
COc1ccc(-c2nnc(COc3ccc(NC(=O)Nc4cc(C(F)(F)F)cc(C(F)(F)F)c4)cc3F)o2)cc1 | 44.4%
NC(N)=N/N=C(/c1ccccc1)c1ccc(Cl)cc1 | 18.7%
O=C1Cc2cc(CCN3CCN(CCOCCO)CC3)c(Cl)cc2N1Cc1ccc(-c2ccccc2-c2nn[nH]n2)cc1 | 107%
Cn1cc(-c2csc(-c3cn(C)c4ncccc34)n2)c2cc(Br)cnc21 | 110%
Nc1nc(SCC2(CCl)COC2)c2[nH]cnc2n1 | 101%
Cc1c(NCc2nnc3n(Cc4ccccc4)c(=O)c4c5c(sc4n23)CCCC5)c(=O)n(-c2ccccc2)n1C | 79.2%
O=[N+]([O-])c1ccc(N/N=C\c2ccccc2[N+](=O)[O-])nc1 | 106%

Structure (SMILES) | growth
Cc1cc(CC(=O)O)n(C)c1C(=O)c1ccc(Cl)cc1 | 114%
Cc1nc(N)[nH]c(=O)c1C | 9.58% (active)
COc1ccc(-c2c(-c3cc(OC)c(OC)c(OC)c3)noc2N)cc1 | 22.4%
Clc1ccc(CCC(Cn2ccnc2)Sc2c(Cl)cccc2Cl)cc1 (stereo not given) | 59%
COc1ccc(C(=O)/C=C/c2c(Cl)nc3c(c(C)nn3-c3ccccc3)c2-c2ccc(Br)cc2)cc1 | 116%
CCSc1nnc2n(Cc3ccccc3)c(=O)c3c(C)c(C(N)=O)sc3n12 | 101%
O=c1[nH]c(Cl)nc2c1cnn2-c1ccccc1 | 108%
COc1ccc(C2=NN(C(=O)c3cc(OC)c(OC)c(OC)c3)C(c3ccc(C#N)cc3)C2)cc1OC (stereo not given) | 13.4%
CO[C@H]1/C=C/O[C@@]2(C)Oc3c(C)c(O)c4c(O)c(c(/C=N/N5CCN(C)CC5)c(O)c4c3C2=O)NC(=O)/C(C)=C\C=C\C(C)[C@H](O)[C@@H](C)[C@@H](O)[C@@H](C)[C@@H](OC(C)=O)[C@@H]1C (stereo not given in full) | 105%
CCOC(=O)C(C(C)=O)c1nc2sc3cc(Cl)ccc3n2c(=N)c1C#N (stereo not given) | 84.3%
CCCCCCCCCCCCNc1ncnc2[nH]ncc12 | 92.8%
CC[C@]1(O)CC2CN(CCc3c([nH]c4ccccc34)[C@@](C(=O)OC)(c3cc4c(cc3OC)N(C)[C@H]3[C@@](O)(C(=O)OC)[C@H](OC(C)=O)[C@]5(CC)C=CCN6CC[C@]43[C@@H]65)C2)C1 (stereo not given in full) | 15.9%
CC(C)c1nc(N(C)S(C)(=O)=O)nc(-c2ccc(F)cc2)c1/C=C/[C@@H](O)C[C@@H](O)CC(=O)O | 105%
CC(C)c1ccc(C(=O)Nc2sc3c(CN(C)C)c(O)ccc3c2C(N)=O)cc1 | 27.3%
COc1ccc(-c2cncn2-c2ccc(-c3nc4cc(OC)c(OC)c(OC)c4s3)cc2)cc1N | 58.8%
CC12CCC3C(CCC4CC(=O)/C(=C\O)CC43C)C1CCC(=O)O2 (stereo not given) | 95.1%
CCOc1nc(-c2ccccc2)cc2c(O)c(C(=O)n3nc(C)cc3C)[nH]c(=O)c12 | 97.4%
COc1ccc(COC(C)=O)cc1 | 142%
COc1cc(/C=C/C(=O)c2c(-c3ccc(Cl)cc3)nc3sc(C)nn23)cc(OC)c1OC | 89.7%
Cc1c(C(N)=O)sc2c1C(=O)N(Cc1ccccc1)C1=NN=C(c3ccc(Cl)cc3)CN12 | 42.6%
